Measurements from PubChem BioAssay AID1775 (NMMLSC, 2009).
In all, about 220,000 compounds went through this assay and about 820 (0.37%) were called active. No stated cut-off is given here; in the data, active means fluorescence above about 47; inactive means the rest. Shown is part of a subset that was picked to be rich in actives.

assay: green autofluorescence of compounds with avidin beads – biophysical, 488/530 nm, flow cytometry, artefact control, profiling panel (AID 1775); details: compound fluorescence 488/530 nm, at 10 µM, stronger effect = higher value

Fluorescence (KMESF), active:
CCOC(=O)c1oc2c(CN3CCN(C)CC3)c(O)ccc2c(=O)c1-c1ccc(Br)cc1 189
Cc1cc(C)nc(/N=C2\NC(=O)CC(C(=O)O)N2c2ccc(Cl)cc2Cl)n1 (configuration not stated) 66
COc1cc2c(cc1OC)C(c1ccncc1)CC(=O)N2 (configuration not stated) 47
CC(C)Cn1cnc2c1c(=O)n(CC(O)c1ccccc1)c(=O)n2CC(C)C (configuration not stated) 67
CCCC1C(c2ccccc2)C(C#N)(C#N)C2(C#N)CC1(N)NC2=O (configuration not stated) 90
O=C(COC(=O)Cn1cnc2ccccc2c1=O)NCc1ccccc1Cl 58
O=C(COc1ccc(Cl)cc1)NCCC1=CCCCC1 51
Fc1ccc(Cn2nnnc2C(c2cccs2)N2CCCCCC2)cc1 (configuration not stated) 62
CCNC(=O)CCc1nc(-c2ccc(C(C)(C)C)cc2)no1 49
CN(c1ccccc1)c1ccc(/C=c2\s/c(=C(/C#N)C(=O)C(C)(C)C)n(Cc3ccco3)c2=O)cc1 453
CCOCN(C(=O)Cn1c(C(C)O)nc2ccccc21)c1c(C)cccc1CC (configuration not stated) 57
O=C(O)CCC(=O)N(Cc1cccs1)Cc1cccs1 74
O=C(COC(=O)C12CC3CC(CC(C3)C1)C2)NCc1ccco1 56
COc1cc(OC)cc(-c2nc3nc(C)c(CCC(=O)NCc4ccco4)c(C)n3n2)c1 59
Cc1c(CN2CCCC(C(=O)c3cccc(Cl)c3)C2)c(=O)n(-c2ccccc2)n1C (configuration not stated) 67
O=C(Nc1ccc(-n2ccnc2P(=O)(O)c2ccccc2)cc1)c1ccccc1Br 81
Fc1cccc(Cl)c1CSc1ccc(-c2ccco2)nn1 49
COc1ccccc1NC(=O)CCCc1c[nH]c2ccccc12 257
O=C(NC1CC1)c1ccc2c(c1)NC(=O)c1ccccc1S2 80
CC(=O)NCC(=O)N1CCCC(C(=O)c2ccc3c4c(cccc24)CC3)C1 (configuration not stated) 80
COC(=O)c1ccccc1OCC(=O)N1CCN(c2ccc(Cl)cc2)CC1 189

Fluorescence (KMESF), inactive:
CC(C)CCNC(=O)CN(C(=O)Cn1nnc(-c2ccc(F)cc2)n1)C1CCCC1 14
O=C(CCc1ccccc1)NCCc1cccs1 6
COC(=O)c1ccc(S(=O)(=O)N(CCO)Cc2ccccc2)n1C 6
CCc1cccc(C)c1N(C(=O)Cn1c(CO)nc2ccccc21)C(C)COC (configuration not stated) 5
O=C(CCCCCn1c(=O)[nH]c2ccccc2c1=O)NCCc1c[nH]c2ccccc12 14
Cc1ccc(CCCOC(=O)C[N+]2(C)CCCC2)cc1 6
CCOc1ccc(-c2nnc(-c3ccco3)o2)cc1 8
CC(=O)Nc1ccc(NC(=O)COc2ccccc2C(=O)Nc2cccc(Cl)c2Cl)cc1 14
CCOc1cnc(C(=O)NNC(=O)c2ccccc2Br)o1 15
CCN(CC(=O)Nc1cccc(S(N)(=O)=O)c1)Cc1nc2ccccc2c(=O)[nH]1 7
C=CCn1c(=S)sc2c(=O)[nH]c(C)nc21 3
C/C=C/C(=O)Nc1ccc(N2CCN(c3ccc(C(F)(F)F)cn3)CC2)nc1 8
O=C1CC(Cc2ccc(Cl)cc2)C(=O)N1c1cc(Cl)ccn1 (configuration not stated) 3
Cc1ccc(S(=O)(=O)N2CCOCC2)cc1C(=O)NC(=S)N(Cc1ccccc1)C(C)C 4
O=C(CN1CCN(c2ccc(Cl)cc2)CC1)N1CCCC1 13
COc1cccc(-c2ccc(SCC(=O)N3CCN(c4ccccc4)CC3)nn2)c1 8
CC(=O)c1cnc(-c2ccccc2)s1 9
CN(CC(=O)NC1CCCCC1)S(=O)(=O)c1ccc(Br)s1 32
CC(C)OCCCNc1nc2c(c(=O)n(Cc3ccccc3F)c(=O)n2C)n1C 16
CCOC(=O)c1sc(NC(=O)c2ccncc2)nc1C 4
CNC(=S)NNC(=O)c1oc2nc(-c3ccccc3)cc(-c3ccco3)c2c1N 7
O=C(COc1cccc(-n2cnnn2)c1)NCCC1=CCCCC1 5
O=C(CC12CC3CC(CC(C3)C1)C2)NCc1ccco1 11
COC(=O)c1c(C)oc(C)c1S(=O)(=O)NCc1ccc(Cl)cc1 6
CSc1nc2nc(-c3cccc(C(F)(F)F)c3)ccn2n1 28
Cc1ccnc(NC(=O)CCC(=O)N(CC(=O)NCCc2ccccc2)Cc2cccs2)c1 9
Cc1ccc(NC(=O)c2cccnc2C(=O)Nc2ccc(C)cc2)cc1 10
S=C(NCCc1ccccc1)NCc1ccccc1Cl 13
CC(CCc1ccccc1)NC(=O)c1ccc(Br)o1 (configuration not stated) 8
CNC(=S)N1CCC(NC(=O)C(Cc2ccc(F)cc2)NC(C)=O)CC1 (configuration not stated) 10
O=C(NC(=S)Nc1ccc(S(=O)(=O)N2CCOCC2)cc1)c1ccccc1[N+](=O)[O-] 10
CC(NC(=O)COC(=O)c1cc(=O)[nH]c2ccccc12)c1ccccc1 (configuration not stated) 7
COc1cccc(C(=O)Nc2ccc(N3CCCC3)cc2)c1 9
CC1=CC(=C(C#N)c2nc3ccccc3s2)C=C(C)N1c1ccc(F)cc1F 9
O=C(CCCCCN1C(=O)c2cccc3cccc(c23)C1=O)NCc1ccco1 4
CC(C)(C)Nc1c(-c2cccs2)nc2ccccn12 9
COc1ccc(S(=O)(=O)N2CCCCCC2)cc1C(=O)OCC(=O)Nc1cc(C)on1 11
O=C(CSc1ccccc1F)NC1CCS(=O)(=O)C1 (configuration not stated) 9
COC(=O)c1c(NC(=O)CN(c2ccc(C)c(C)c2)S(C)(=O)=O)sc2c1CCCC2 7
O=C(COC(=O)CCC(=O)c1cccs1)NCc1ccco1 9
C/C(=N\Nc1cccc(C(=O)O)c1)c1ccc2c(c1)Nc1ccccc1S2 11
COc1ccc(CCN2C(=O)N(c3ccc(OC)cc3)C(=O)C2CC(=O)Nc2ccc(OC)cc2)cc1 (configuration not stated) 6
Cc1cc(OC(=O)c2ccccc2)c([N+](=O)[O-])c(=O)[nH]1 13
O=C(CCc1[nH]c2ccccc2c1Sc1ccccc1)N(CCO)CCO 16
O=C(NCCOc1ccccc1Cl)C(=O)Nc1ccccc1 2
Cc1ccc(C(=O)COC(=O)CCN2C(=O)C3C4CC(C(Br)C4Br)C3C2=O)cc1 (configuration not stated) 14
COc1ccc(CCNC(=O)CN(c2ccccc2)S(C)(=O)=O)cc1 9
OCCn1c(-c2ccccc2)csc1=Nc1ccccc1 3
CSc1ccccc1NC(=O)Cc1ccc(Br)cc1 12
COc1cc2c(cc1OC)C(c1ccc(C)o1)CC(=O)N2 (configuration not stated) 22
O=C(CN1C(=O)NC2(CCCCCC2)C1=O)NC1CC1 14
Cc1ccc(-n2c(C)cc(C(=O)CSc3nnc4ccccn34)c2C)cc1 11
CC(=O)NCC(=O)N(Cc1ccco1)C1(C(=O)NC2CCCC2)CCCCC1 6
O=C(NCc1cccs1)c1ccc(Br)o1 12
CCOC(=O)N1CCN(c2cc(C)c([N+](=O)[O-])cc2F)CC1 7
COc1ccccc1NC(=O)C[n+]1ccccc1 10
Cc1cs/c(=N\N=C\c2ccc(O)cc2)n1Cc1ccco1 7
COc1ccc(Cl)cc1N(CC(=O)N/N=C/c1ccc(OCC(N)=O)cc1)S(C)(=O)=O 10
Cc1cc(NC(=O)CSc2nccn2-c2ccc([N+](=O)[O-])cc2)no1 25
O=C(N/N=C/c1cccc2cccnc12)[C@H]1C[C@@H]1c1ccccc1 4
Cc1nc2c(-c3ccc(F)cc3)c(C)nn2c(C)c1CCC(=O)NCc1ccco1 6
CCCN(CCC)C(=S)Nc1cc(C(=O)OC)ccc1C(=O)OC 3
CC(CO)(CO)NC(=O)c1ccc(=O)[nH]n1 4
COc1ccc(Br)cc1C(=O)Nc1cccc(C)c1C 8
O=C(CCC1CCCN(Cc2ccc(O)c(Cl)c2)C1)NCc1ccccc1F (configuration not stated) 12
Cc1nc2nc(SCC(=O)NCc3ccco3)nn2c(C)c1Cc1ccccc1 15
O=C(COC(=O)Cn1cnc2ccccc2c1=O)NCC12CC3CC(CC(C3)C1)C2 5
CCOc1ccc(S(=O)(=O)N/N=C(\C)c2ccc(Cl)c(Cl)c2Cl)cc1 7
Clc1ccc(C[n+]2cc(-c3ccccc3)n3c2CCC3)cc1 7
Cc1ccc(-c2noc(CCC(N)=O)n2)cc1 19
N#Cc1ccc(N2Cc3ccccc3/C2=N/C(=O)Nc2ccc(Cl)cc2)cc1 15
CCn1ccnc1CN1CCCC(C(=O)c2ccc3c4c(cccc24)CC3)C1 (configuration not stated) 8
O=C1NC2(CCCCCC2)C(=O)N1CCS(=O)(=O)Oc1ccccc1 12
Cc1ccc(NC(=O)Nc2nnc(-c3ccncc3)s2)cc1 6
CCC(C)(C)n1nnnc1C(c1cccs1)N1CCN(Cc2ccccc2)CC1 (configuration not stated) 5
CC(C)COC(=O)n1c(=O)oc2ccc(S(=O)(=O)N3CCCCC3)cc21 7
O=C(NC1CC1)c1cccc(Br)c1 4
CCOc1ccc2sc(NS(=O)(=O)c3ccc(N)cc3)nc2c1 4
CCOC(=O)/C=C/CN(C(=O)OC(C)(C)C)S(=O)(=O)N1CC=CC1 9
Cc1cc(C)nc(NC(=O)/C=C/c2ccc(Cl)cc2)n1 6
Brc1ccc(CSc2ccc(-c3ccco3)nn2)cc1 13
CCNC(=O)COc1cc(C)c(Br)c(C)c1 9
Cc1ccc(C(=O)Nc2nnc(-c3ccncc3)s2)o1 9
COc1ccc(C2CC(c3ccccc3)Nc3ncnn32)cc1 (configuration not stated) 9
COc1ccc(NC(=O)Cn2c(=O)n(Cc3ccco3)c(=O)c3ccccc32)cc1 36
Cc1c(NC(=S)Nc2ccccc2)c(=O)n(-c2ccccc2)n1C 4
